The text below walks through data of PubChem BioAssay AID1645870 (National Center for Advancing Translational Sciences (NCATS), 2021).

Several values for one entry are separate records, joined by “and”; a condition that tells them apart may be missing. Equal entries are not always repeated. Among all 59,000 compounds or so, about 1,500 (2.5%) were called active. Entries that show only a call come without a potency. Inconclusive results (about 10%) are left out. This is one part of a sample in which actives are shown more often than they occur. The call rests on the fitted dose curve; in most records, active means well fitted inhibition curve with a large enough effect; inconclusive means small, poorly fitted or top-dose-only effect; inactive means flat fitted curve, though single readings scatter. Where a structure was tested more than once in an assay, its records may differ in their call.
Potency means the concentration at half of the fitted maximal effect.

Sequence of N-terminal Xaa-Pro-Lys N-methyltransferase 1 (Homo sapiens) (Q9BV86 whole entry, looked up): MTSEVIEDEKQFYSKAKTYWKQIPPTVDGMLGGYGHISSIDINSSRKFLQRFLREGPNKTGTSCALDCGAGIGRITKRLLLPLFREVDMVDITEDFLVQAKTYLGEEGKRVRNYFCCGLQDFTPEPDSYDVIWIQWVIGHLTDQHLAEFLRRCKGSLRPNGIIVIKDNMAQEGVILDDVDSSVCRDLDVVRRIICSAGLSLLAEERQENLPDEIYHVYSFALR

For the assay, the target named is N-terminal Xaa-Pro-Lys N-methyltransferase 1 (Homo sapiens) (UniProt Q9BV86). In words: Primary qHTS for Inhibitors of N-terminal methyltransferase 1 (NTMT1): MTaseGlo Assay. Further: nearly all actives have a fitted effect of over 65% in size. The following applies: NTMT1 MTase-Glo SAH luminescence, purified enzyme; series mostly up to 114 µM. The source says:
Assay Submitter (PI): Rong Huang Ph.D.
Purdue University, West Lafayette, IN 47907
The N-terminal methytransferase 1 is the first methyltransferase that methylates protein alpha-N-amines and plays an important role in regulating cell mitosis, chromatin interactions and DNA repair. It is observed to be over-expressed in various cancer patient tissues like malignant melanoma and colorectal cancer tissues. Knockdown of NTMT1 in cancer cells causes cell mitotic defects and enhances sensitivity to DNA damaging chemotherapeutics. […] These critical cellular processes in which NTMT1 is implicated, coupled with emerging links to cellular dysfunction, strengthen the inference that NTMT1 is a compelling novel anticancer target. Progress have been made in understanding the molecular properties of NTMT1 and the biological consequences of protein alpha-N-terminal methylation, but there are no specific small molecule probes available for NTMT1 to fully characterize its MTase activity. To address this unmet need, a panel of assay is created and established to enable quantitative high-throughput screening (qHTS) for novel, potent, and selective small molecule NTMT1 inhibitors. Two orthogonal qHTS that use different reagents (ThioGlo vs. MTaseGlo) are developed for primary robotic screening against the NCATS chemical library of more than 400,000 small molecules. Identified inhibitors are reacquired, validated, and further characterized.
MTaseGlo Assay is a luminescence screen that measure the activity of methyltransferases based on the reaction product S-adenosyl homocysteine (SAH). The substrate SAM is converted to SAH upon enzyme activation. MTase-Glo reagent and detection solution convert SAH to ATP and measure the light from the luciferase reaction.
Materials: NTMT1 enzyme, substrate SPKRIA, control peptide RCC1-6 is provided by the Huang laboratory.
SEQUENCE No. (e.g., 1, 2, 3, etc.); […] (e.g., Cells, Incubation, Reagent, etc.); VALUE; DESCRIPTION
1; Enzyme; 3 uL; Dispense enzyme mixture (final concentrations of 125 nM NTMT1 and 100 uM SAM) into Greiner 1536-well white / solid bottom assay plate (Greiner Bio One, Monroe, NC).
2; Compounds; 23 nL; Compounds and controls were transferred via a Kalypsys Pin Tool (Wako USA) equipped with a 1536-slotted pin array (Wako Automation, Richmond, VA)
3; Incubation; 15 min; Incubate at room temperature
4; Substrate; 1 uL; Dispense 1 uL of substrate at final concentration of 1 uM. Buffer solution was dispensed in control wells. The assay plate was covered with metal lids.
5; Incubation; 30 min; Incubate at room temperature, protected from lights.
6; Reagent; 1 uL; Dispensed 5x MTase-Glo detection reagent (R) into the assay plate. The plate was covered with metal lids.
7; Incubation; 30 min; Incubate the assay plates at room temperature in the dark to allow for SAH to be converted to ADP.
8; Reagent; 5 uL; Dispense 5 uL of 1x MTase-Glo Detection Solution (R) to allow for ADP to be converted to ATP which was then detected with a luciferase reaction.
9; Centrifuge; 15 sec; Centrifuge the assay plate for 15 seconds at 1000 RPM.
10; Incubation; 30 min; Assay plates were incubation at room temperature in the dark.
11; Detection; Luminescence; Plates were read on ViewLux detector (PerkinElmer). Data were normalized to no-enzyme (0% activity) and no-inhibitor (DMSO; 100%) controls, and the resulting percent inhibition data were fitted to a 4-parameter Hill equation using GraphPad Prism.
For orientation: qHTS replaces the single test concentration by a dilution series.
Consider `CC(C)=CCC[C@](C)(O[C@@H]1O[C@H](CO[C@@H]2O[C@H](CO)[C@@H](O)[C@H](O)[C@H]2O)[C@@H](O)[C@H](O)[C@H]1O)[C@H]1CC[C@]2(C)[C@@H]1[C@H](O)C[C@@H]1[C@@]3(C)CC[C@H](O[C@@H]4O[C@H](CO)[C@@H](O)[C@H](O)[C@H]4O[C@@H]4O[C@H](CO)[C@@H](O)[C@H](O)[C@H]4O)C(C)(C)[C@@H]3CC[C@]12C`, for which the Potency result is “inactive”.

With `[O-][n+]1onc(-c2ccccc2)c1CO`, the Potency entry was “inactive”.

As for `Oc1c(Cl)cc(Cl)c(Cl)c1Cc1c(O)c(Cl)cc(Cl)c1Cl`, the Potency is 31.6 µM (active).

`O=C(Nc1cc(Cc2ccccc2)ccn1)c1ccc(-c2cccc([N+](=O)[O-])c2)o1`: the Potency result was “inactive”.

For `O=C1CCCC2=C1[C@@]1(CCC(c3ccccc3)C1)N=C(Nc1nc3ccccc3o1)N2` (some centres not stated), the Potency entry is “inactive”.

As for `COc1cc(NC(=O)c2cc3ccc4cccnc4c3[nH]2)cc(OC)c1OC`, the Potency result was “inactive”.

In the case of `COC(=O)c1ccc(NC(=O)c2cc(-c3ccc(C)c(C)c3)nc3ccccc23)cc1`, the Potency entry was “inactive”.

In the case of `COc1ccc(Cn2ccn(Cc3cccc(OC)c3)c(=O)c2=O)cc1`, the Potency entry was “inactive”.

`NC(=O)c1cnc2[nH]ccc2c1NC1C2CC3C[C@H]1CC(O)(C3)C2` (some centres not stated): the Potency result is “inactive”.

Consider `O=C(O[C@@H]1Cc2c(O)cc(O)cc2O[C@H]1c1cc(O)c(O)c(O)c1)c1cc(O)c(O)c(O)c1`, for which the Potency is 44.7 µM (active).

Regarding `CN(C)C/C=C/C(=O)Nc1ccc(C(=O)N2CCC[C@@H](Nc3ncc(Cl)c(-c4c[nH]c5ccccc45)n3)C2)cc1`, the Potency result was “inactive”.

`COC(=O)c1cccc(Cn2nnc3sc4c(c3c2=O)CCC(C(C)(C)C)C4)c1` (configuration not stated): the Potency result was “inactive”.

As to `N#Cc1ccc(NC(=O)Nc2nnc(-c3ccncc3)s2)c(Cl)c1`, the Potency entry was “inactive”.

As for `COc1ccc(C[C@H](C(=O)O)N2C(=O)c3ccc(C(=O)O)cc3C2=O)cc1`, the Potency entry was “inactive”.

As for `CC(C)(c1ccc(OCC(O)CO)cc1)c1ccc(OCC(O)CCl)cc1` (configuration not stated), the Potency entry was “inactive”.

On to `CN(C)[S+](=O)([O-])c1ccc(-c2ccc(=O)n(CC(=O)NCCc3ccccc3)n2)cc1`, for which the Potency result was “inactive”.

With `N#CSc1cc(SC#N)c(N)nc1N`, the Potency is 7.8 µM (active).

As for `Cc1ccc(S(=O)(=O)NC(N)=NCCC[C@@H](NC(=O)CNC(=O)c2ccccc2)C(=O)Nc2cc(C(F)(F)F)ccc2Cl)cc1`, the Potency result is “inactive”.

Consider `Cc1ccc(C(=O)Nc2cccc(C(F)(F)F)c2)cc1Nc1nc(-c2cccnc2)nc2c1cnn2C`, for which the Potency result is “inactive and 21.5 µM (active)”.

`Cc1ccc(C)c(N2CCN(CCCNC(=O)Nc3ccc(Cl)cc3)CC2)c1`: the Potency entry was “inactive”.

With `CC(C)(C)NS(=O)(=O)c1cccc(Nc2nn3c(=O)c4ccccc4nc3s2)c1`, the Potency result is “inactive”.

`Cc1noc(C)c1-c1ccc2ncnc(NCc3ccc(F)c(F)c3)c2c1`: the Potency entry was “inactive”.

For the compound `NC(=O)C1CCN(c2cc(-c3ccc4c(c3)OCCCO4)ncn2)CC1`, the Potency result is “inactive”.

Take `CCOC(=O)C1CCN(C(=O)C(C)(C)NC(=O)Nc2ccc(F)c(F)c2)CC1`: the Potency result is “inactive”.

Turning to `Fc1cc(Nc2nc(-c3ccncc3)nc3ccccc23)ccc1-c1ccc(F)c(F)c1F`, the Potency entry was “inactive”.

For `CC(C)c1ccccc1-c1nc(NCc2ccc(-c3cccnc3)cc2)c2occc2n1`, the Potency entry is “inactive”.

`Cc1nc(-c2ccccc2C(C)C)nc(NCc2ccc(-c3cccnc3)cc2)c1C`: the Potency result is “inactive”.

In the case of `CCc1ccc(NC(=O)c2cnn3c(C)cc(-c4ccccc4)nc23)cc1`, the Potency entry is “inactive”.

In the case of `N#Cc1ccc(OC2=NS(=O)(=O)c3ccccc32)cc1`, the Potency entry is “inactive”.

With `Cc1ccc(N2CCN(C(=S)Nc3cc(C)ccn3)CC2)cc1`, the Potency was 79.4 µM (active).

`COc1cc(Nc2nc(-c3ccc(OC)c(OC)c3)nc3ccccc23)cc(OC)c1`: the Potency result is “inactive”.

With `Cc1ccc(OCCn2c(CCNC(=O)Cc3cccc4ccccc34)nc3ccccc32)cc1`, the Potency entry was “inactive”.

As for `COc1cccc(C(=O)Nc2ccc3oc(-c4ccc5ccccc5c4)nc3c2)c1`, the Potency result is “inactive”.

Consider `O=C(OC/C=C/CSc1nnc(-c2cccc3ccccc23)o1)c1ccc(F)cc1`, for which the Potency entry was “inactive”.

Take `OC1CCC(Nc2nc(-c3ccccc3)nc3[nH]ccc23)CC1` (configuration not stated): the Potency result was “inactive”.

On to `CCN(CC)c1ccc(NC(=O)CN(C)Cc2c(O)ccc3ccccc23)cc1`, for which the Potency result was “inactive”.

Turning to `Cc1cn(CCN2CCN(c3ccccc3-c3cc(C#N)cc(C(=O)NCCCN4CCCC4)c3)CC2)c2ccccc12`, the Potency was 50.1 µM (active).

`Cc1c(C)n(Cc2ccc(Cl)cc2)c2ccc(C(=O)N3CCN(c4ccccc4F)CC3)cc12`: the Potency result was “inactive”.

`N#Cc1ccccc1CNc1nc2ncc(Br)cc2[nH]1`: the Potency entry is “inactive”.

Regarding `O=C(NC(c1ccco1)c1cc(Cl)c2cccnc2c1O)c1ccccc1` (configuration not stated), the Potency result is “inactive”.

Regarding `Cc1cc(C)n2ncc(C(=O)Nc3ccc(C)c(C)c3)c2n1`, the Potency result was “inactive”.

Turning to `COc1ccc(C(CC(=O)N2CC(C)CC(C)C2)c2c(O)cc(OC)cc2OC)cc1` (configuration not stated), the Potency entry is “inactive”.

With `OCc1cnc(SCc2ccc(F)cc2)n1Cc1ccc(F)cc1`, the Potency was 89.1 µM (active).

On to `FC(F)(F)c1cccc(N2CCN(C(=S)Nc3ccncc3)CC2)c1`, for which the Potency result was “inactive”.

As to `Cc1ccc(-c2cc(C(=O)Nc3cccc(Cl)c3)c3ccccc3n2)cc1C`, the Potency entry was “inactive”.

Take `O=S(=O)(NCC1CN(S(=O)(=O)c2ccc3c(c2)OCCO3)C1)c1c(F)cccc1F`: the Potency result was “inactive”.

Take `CCOc1ccccc1C(=O)Nc1ccc(S(=O)(=O)N2CCCCC2c2cccnc2)cc1` (configuration not stated): the Potency was 79.4 µM (active).
